Most compounds without a hit are left out; they make up all but 2.6% or so of the library.
14-3-3 Bad PPI: disrupts binding of bovine 14-3-3 zeta to phospho-Bad peptide; P63103; hit rate 0.71% among 220,000; AID 781; TR-FRET 14-3-3zeta/Dy647-pBad peptide displacement, 1 h; inhibition, % at 21.7 µM;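 active = inhibition above about 70%, limit read from the data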
Target sequence (P63103 whole entry, looked up): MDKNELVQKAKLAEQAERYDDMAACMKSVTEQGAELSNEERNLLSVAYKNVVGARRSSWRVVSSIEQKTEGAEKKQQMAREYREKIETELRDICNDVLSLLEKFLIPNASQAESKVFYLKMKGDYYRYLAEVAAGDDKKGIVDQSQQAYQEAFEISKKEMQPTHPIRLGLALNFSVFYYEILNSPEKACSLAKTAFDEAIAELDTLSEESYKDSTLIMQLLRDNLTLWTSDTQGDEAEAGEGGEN
Mcl-1 Bim block: inhibitors of Bim-Mcl-1 interaction, human; Q07820; AID 1009; Bead-based flow cytometry, Bim peptide-Mcl-1 binding; inhibition, % at 10 µM; hit rate 0.1% among 190,000; in the data active = inhibition above about 40%
Target sequence (Q07820 whole entry, looked up): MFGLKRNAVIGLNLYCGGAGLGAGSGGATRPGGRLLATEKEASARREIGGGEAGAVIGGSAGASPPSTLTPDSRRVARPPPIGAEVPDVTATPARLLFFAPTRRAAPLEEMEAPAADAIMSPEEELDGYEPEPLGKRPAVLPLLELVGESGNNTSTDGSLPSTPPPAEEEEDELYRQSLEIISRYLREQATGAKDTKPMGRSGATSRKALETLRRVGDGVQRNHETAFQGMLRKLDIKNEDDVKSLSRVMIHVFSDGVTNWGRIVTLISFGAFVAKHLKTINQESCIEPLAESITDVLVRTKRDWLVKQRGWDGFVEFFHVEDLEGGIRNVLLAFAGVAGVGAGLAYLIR
MCL1 BIM primary: inhibitors of human MCL1 binding to BIM-BH3 peptide; Q07820; GST-MCL1 / FITC-Bim-BH3 fluorescence polarization; inhibition, % at 10.9 µM; hit rate 0.68% among 320,000;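 active = inhibition above the mean inhibition of all tested compounds plus 3 SD, set per campaign, cut at about 40% in these data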;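 note: higher means more loss of mP so more displacement of Bim peptide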
Mcl1 Bid PPI: disrupts binding of human Mcl-1 to Bid peptide; Q07820; TR-FRET Mcl-1/Bid-Dy647 peptide binding, 1536-well; inhibition, % at 21.7 µM; hit rate 0.97% among 220,000; AID 1021;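 active = compounds that cut the binding signal by more than half at the single screening dose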;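 note: His-tagged Mcl-1 with europium anti-His antibody binding Bid BH3 peptide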
Mcl1 Noxa PPI: disrupts binding of human Mcl-1 to Noxa peptide; Q07820; inhibition, % at 21.7 µM; TR-FRET Mcl-1/Noxa peptide binding, 2 h; hit rate 1.5% among 220,000;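 active = compounds that cut the protein-peptide binding signal by more than 50% relative to plate controls in a single-dose test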;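 note: His-tagged Mcl-1 with rhodamine Noxa BH3 peptide and terbium anti-His antibody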
eIF4E 4G PPI: inhibitors of eIF4E and eIF4G interaction in translation initiation; P63073+Q04637; TR-FRET eIF4E-eIF4GI(517-606) binding, 2 h; inhibition, % at 21.7 µM; hit rate 0.37% among 220,000;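 active = inhibition above about 30%, limit read from the data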
Hits are given with their value; 0 = inactive; - = no result shown; [ ] = remark or other dose.

SMILES	14-3-3 Bad PPI	Mcl-1 Bim block	MCL1 BIM primary	Mcl1 Bid PPI	Mcl1 Noxa PPI	eIF4E 4G PPI
Cc1ccc(-c2n[nH]c(=S)n2/N=C/C=C/c2ccccc2[N+](=O)[O-])cc1	0	0	0	0	0	0
CC12CCC(C(=O)Nc3nc4ccc(Br)cc4s3)(OC1=O)C2(C)C (configuration not stated)	0	0	0	0	0	0
CCOC(=O)C[n+]1c(C)sc2ccc(OC)cc21	80	0	0	0	54	0
COc1cc2cccc(OC)c(=O)c2c(OC)c1OC	0	0	0	0	0	0
COc1ccc(NC(=O)c2sc3nc(-c4cccnc4)ccc3c2N)cc1OC	0	-	0	0	0	0
N#Cc1ccsc1NC(=O)CN1CCN(c2ccc(O)cc2)CC1	0	0	0	0	71.5	0
Cc1cccc(C)c1OCC1CNC(=O)O1 (configuration not stated)	-	-	0	-	-	-
CCN1CCCC1CNc1ncnc2c1[nH]c1ccc(Cl)cc12 (configuration not stated)	0	0	0	0	73	0
O=S(=O)(NCC(c1ccco1)N1CCN(c2ccccc2F)CC1)c1ccc2c(c1)OCCO2 (configuration not stated)	0	0	0	0	0	0
CN1C(=S)N(c2cccnc2)C(=O)/C1=C\c1ccc(N(C)C)cc1	79.3	0	-	83.3	0	0
COc1ccccc1CCc1nnc(CCC(=O)NCC2CCCO2)o1 (configuration not stated)	-	-	0	-	-	-
CC(=O)c1cccc(NC(=O)c2nc(-c3ccccc3)oc2C)c1	0	0	0	0	0	40
Cc1ccccc1NS(=O)(=O)c1c(C(=O)N2CCCCCC2)c(C)n(C)c1C	-	-	0	-	-	-
COC(=O)C1=CN(CC2CCCO2)C=C(C(=O)OC)C1c1ccsc1 (configuration not stated)	0	0	0	96	0	0
Cn1c(-c2ccccc2)c(/C=N/NC(=O)c2cccnc2)c2ccccc21	0	0	0	0	0	0
COc1cccc(CN(CC(=O)NCc2ccccc2)C(=O)c2csnn2)c1	-	-	0	-	-	-
Cc1cccc(NC(=O)C2CCN(c3nc(C)cc(C)n3)CC2)c1	0	0	0	94	0	0
Cc1ccc(C)c(NC(=O)Nc2ccc3c(c2)OCO3)c1	-	-	0	-	-	-
COc1ccc(N2CCC(CNC(=O)Nc3ccc(OC)cc3OC)C2)cc1 (configuration not stated)	0	0	0	0	90	0
O=[N+]([O-])c1c(NCCCO)cc(Sc2nc3ccccc3s2)c2nonc12	0	0	60	0	0	0
CCn1c2ccccc2c2nc3cc(S(=O)(=O)N4CCOCC4)ccc3nc21	0	0	-	0	0	48
S=c1[nH]nc(-c2cc(-c3ccccc3)n[nH]2)n1/N=C/c1ccccc1	0	-	0	0	0	0
CC1=Nc2cc(C(=O)O)ccc2Sc2ccc(Br)cc21	0	0	0	0	57.5	0
Cc1c(Cl)cccc1NCC(=O)NN=C1CCCC1	0	0	0	0	0	0
COc1ccc(-c2nc(CC(=O)O)cs2)cc1OC	81.2	0	0	0	0	0
SMILES	14-3-3 Bad PPI	Mcl-1 Bim block	MCL1 BIM primary	Mcl1 Bid PPI	Mcl1 Noxa PPI	eIF4E 4G PPI
Nc1cccc2[nH]c(C(F)(F)F)nc12	0	0	0	0	52	0
Cc1cnc(NC(=O)/C=C/c2ccc(Br)o2)s1	0	-	0	0	0	0
S=C1N(c2ccccc2)CN(CCN2CCOCC2)CN1c1ccccc1	0	-	0	0	0	38.9
CCN(CC)CCN(C)Cc1ccc(Br)cc1	76	0	0	0	0	0
Cc1ccc([N+](=O)[O-])cc1N=Nc1c(-c2ccc([N+](=O)[O-])cc2)[nH]n(C(N)=S)c1=O	0	0	-	67.8	110.9	0
CCOC(=O)c1ccccc1NC(=O)c1c(F)c(F)c(F)c(F)c1F	81.1	0	0	0	0	0
CCC(C)(c1nnnn1-c1c(C)cccc1C)N(N=O)c1ccccc1Cl (configuration not stated)	0	0	0	0	0	0
COC(=O)c1ccc(CNC(=O)c2c3c(nc4ccccc24)CCN(Cc2ccccc2)C3)cc1	0	0	0	94.0	0	0
CNC(=S)Nc1cc(C)ccc1OC(F)F	0	0	0	98	0	0
COc1cc2nc(C3CCC3)nc(N3CCN(c4ccccc4OC)CC3)c2cc1OC	0	0	0	0	0	0
CCCN1CCc2c(sc3nc(SC)n(-c4ccccc4)c(=O)c23)C1	-	-	0	-	-	-
O=C(NCCN1CCN(Cc2ccccc2)CC1)c1ccc(CS(=O)(=O)c2ccc(Br)cc2)o1	-	-	0	-	-	-
C[C@@H]1CN(C(=O)c2nc3ccc(Cl)cn3c2CN(C)CCc2cnn(C)c2)C[C@H](C)O1	-	-	0	-	-	-
Cc1occc1C(=O)Nc1ccc([N+](=O)[O-])cc1Br	-	-	0	-	-	-
CCOc1ncccc1C(=O)OCCCC(=O)c1ccc(Br)cc1	-	-	0	-	-	-
N#C/C(=C(/O)c1ccc([N+](=O)[O-])cc1)c1nc2ccccc2[nH]1	0	-	0	0	0	0
O=c1/c(=C/c2ccc(O)c([N+](=O)[O-])c2)sc2nc3ccccc3n12	0	0	-	0	79.9	0
O=C(c1cccc(-c2ccccc2)c1)N1CC[C@@H](N2CCC(O)CC2)[C@H](O)C1	-	-	0	-	-	-
COc1ccc(CCNC(=O)c2ccc(=O)[nH]n2)cc1OC	0	0	0	100.0	0	0
CN1C(C(=O)NCc2cccc(C(F)(F)F)c2)CC2Cn3c(nc4cc(Cl)c(Cl)cc43)C21 (configuration not stated)	0	-	0	0	0	0
Cc1c(Cl)cn2c(=O)cc(CN3CCN(c4ccc(F)cc4)CC3)nc2c1Cl	0	0	0	0	0	0
CCCc1nnc2n1N=C(c1ccc(-c3cc(Cl)ccc3Cl)o1)CS2	0	0	-	0	0	0
COc1ccc(C(=O)N2CCN(c3ccccc3Cl)CC2)cc1S(=O)(=O)NC1CC1	-	-	0	-	-	-
CCN=C1NN=C(c2cc(C)n(CCc3ccccc3)c2C)CS1	92	0	-	0	0	0
Cc1[nH]n(-c2ccc(F)cc2)c(=O)c1/C=N/c1sc2c(c1C#N)CCCC2	81	0	0	0	0	0
SMILES	14-3-3 Bad PPI	Mcl-1 Bim block	MCL1 BIM primary	Mcl1 Bid PPI	Mcl1 Noxa PPI	eIF4E 4G PPI
COc1ccc(-c2cc(C(=O)Nc3ccc(O)cc3)c3ccccc3n2)cc1OC	0	-	0	54.3	0	0
CC1=NN(c2ccc(Cl)c(C(=O)O)c2)C(=O)/C1=C\c1ccc(-c2ccc(C(=O)O)cc2)o1	0	0	-	0	0	0
Nc1cc([N+](=O)[O-])ccc1Nc1ccc(O)cc1	0	-	0	0	72	0
Cc1ccccc1OCCNC(=O)CNC(=O)c1ccccc1O	0	0	0	81.5	-	0
Cc1cccc(C2Nc3cccc4cccc(c34)N2)c1	-	-	0	-	-	-
CCn1c(-c2cccc(Br)c2)n[nH]c1=S	0	0	0	96.7	0	0
Cc1cc(C)c(S(=O)(=O)NCc2cn3c(C)csc3n2)cc1C	0	0	0	0	76.2	0
COc1cccc(C(=O)N2CCN(Cc3ccccc3C(F)(F)F)CC2)c1	74.0	0	0	62.4	0	0
O=C(NC1CC1)C1Nc2ccc(OC(F)(F)F)cc2C2C=CCC12 (configuration not stated)	-	-	0	-	-	-
CC1C(=O)CCN(C(C)C)C1C (configuration not stated)	0	0	0	89.8	0	0

Screening data from PubChem BioAssay.
